Reference: ChEMBL document CHEMBL1157539, “Thousands of chemical starting points for antimalarial lead identification” (Nature, 2010)

Test system: Plasmodium falciparum
Assay: GSK_TCMDC: Inhibition of Plasmodium falciparum Dd2 in whole red blood cells, using parasite LDH activity as an index of growth. Test compounds present at 2uM
Format: functional

Structure (SMILES) | Inhibition
Cl.O=C(N[C@@H](Cc1ccccc1)[C@H](O)CNC1CCc2ccccc2C1)c1cc(C2CCCC2)cc(N2CCCC2=O)c1 (stereo not given in full) | 76%
COc1ccc(Oc2ccc(-c3c(O)cc(C)nc3C)cc2)cc1 | 88%
N#Cc1cccc(CN2CCCN(Cc3cccc(C(=O)Nc4ccc(Cl)cc4)c3)CC2)c1.O=C(O)C(F)(F)F | 9%
FC(F)(F)c1cccc(CNCCCCCNCc2ccc(Cl)cc2)c1 | 15%
COc1ccc(Nc2nc(NC3CCN(C)CC3)cc(-c3ccc(OC)cc3)n2)cc1 | 51%
CN(C(=O)/C=C/c1ccccc1F)C1CCN(CCCCCNC(=O)/C=C/c2ccc(Cl)c(Cl)c2)CC1 | 59%
Cc1ccc2oc3cc(-c4nnn[nH]4)ccc3c(=O)c2c1 | 96%
Cl.OC(CNCCCCCCNCC(O)c1ccc(Cl)c(Cl)c1)c1ccc(Cl)c(Cl)c1 (stereo not given) | 17%
CCCNC(=O)Nc1ccc(N(C)c2ccnc(NC3CC3)n2)cc1 | 88%
CC(=O)Oc1cc(C(=O)Nc2ccc(Cl)cc2)cc2ccccc12 | 47%
CCN(CC)S(=O)(=O)c1ccc(CCOCCCCCNCC(O)c2cc(Cl)c(N)c(Cl)c2)s1.O=C(O)/C=C/C(=O)O (stereo not given) | 80%
CC(C)(C)c1ccc(CN2CCC(NC(=O)c3ccc(-c4cccc(C(F)(F)F)c4)s3)CC2)cc1.O=C(O)C(F)(F)F | 96%
Cc1cccc2nc(-c3ccc(-c4ccc(CN5CCCCC5)cc4)s3)[nH]c12.O=C(O)C(F)(F)F | 87%
O=C(Cc1ccc([N+](=O)[O-])cc1)N1CCc2cc3nccc(N4CCN5CCC[C@@H]5C4)c3cc21 | 7%
CSCCCN1CCC(O)(c2ccc3oc(C(=O)Nc4ccc5sc(C)nc5c4)cc3c2)CC1 | 69%
COc1cc2nc(N3CCC(CNC(=O)c4ccc(OC(F)(F)F)cc4)CC3)nc(N)c2cc1OC.O=C(O)C(F)(F)F | 98%
CCCCCCCN1CC[C@@H](CCCc2ccnc3ccc(OC)cc23)[C@@H](CNC)C1.O=C(O)C(=O)O | 95%
CC(=O)Nc1nc(C(=O)Nc2ccc(-c3ccc(-c4nc5ccccc5[nH]4)cc3)cc2)cs1 | 53%
CCCCCCSc1nnc(COc2cccc3ccccc23)n1-c1ccc(OC)cc1 | 100%
COc1ccc(Oc2ccc(Nc3ccnc4ccc(C(F)(F)F)cc34)cc2)cc1OC.Cl | 17%

Structure (SMILES) | Inhibition
Cl.Cn1c(=O)n(C)c2cc(CNCCNc3ccnc4cc(Cl)ccc34)ccc21 | 96%
Cc1ccc(S(=O)(=O)c2nc(S(=O)(=O)c3ccccc3)sc2NCC2CCCO2)cc1 (stereo not given) | 17%
COc1cccc(CNC[C@@H](O)[C@H](Cc2ccccc2)NC(=O)c2cc(NC(C)C)cc(N3CCCCS3(=O)=O)c2)c1.O=CO | 97%
CCN1CCC(N(Cc2ccc(-c3ccc(Cl)cc3)cc2)C(=O)Cn2c(CCc3cccc(F)c3F)cc(=O)c3ccccc32)CC1.O=C(O)C(O)C(O)C(=O)O | 95%
CCOc1cc(C(=O)NCCN(CC)c2cccc(C)c2)ccc1-c1nc2cc(Cl)ccc2[nH]1 | 80%
Cc1ccccc1OCC(O)CNC1CCC(NCC(O)COc2ccccc2C)CC1 (stereo not given) | 24%
CC(C)CCN1CCCN(Cc2cccc(NC(=O)c3ccc(Cl)c(Cl)c3)c2)CC1.O=C(O)C(F)(F)F | 13%
Clc1ccccc1OCc1ccccn1 | 2%
Cl.O=c1ccc2ncc(Cl)c3c2n1CC3CN1CCC(NCc2cc3c(cn2)OCCO3)CC1 (stereo not given) | 29%
CS(=O)(=O)c1ccc(-c2cncc(Nc3cccc([N+](=O)[O-])c3)c2)cc1 | 70%
CCc1sc(-c2ccc(C(C)(C)C)cc2)nc1C(=O)NCCCN1CCCC1=O | 69%
C=C1C(C(=O)OCC)=CN(CC)c2cc(O[C@H]3CCN(C(=O)OC(C)(C)C)C3)ccc21 | 75%
CCCCOc1ccc(-n2c(Nc3ccccc3)nc3cc(S(N)(=O)=O)ccc32)cc1 | 72%
CC(C)N1CCN(C(CN2CCN(CCCOc3cccc(F)c3)CC2)c2ccc(F)cc2)CC1.Cl (stereo not given) | 38%
C=CCc1ccc(C2CCN(CCCCNC(=O)c3ccc(NC(=O)c4ccc(Cl)cc4)cc3)CC2)cc1 | 97%
Cc1ccc(Nc2nc(N/N=C/c3cc4c(cc3Br)OCO4)nc(Nc3ccc([N+](=O)[O-])cc3)n2)cc1C | 89%
CN(C)CCCN(C)C(=O)c1cc2cc(-c3ccccc3)ccc2n1S(=O)(=O)c1ccccc1.Cl | 66%
CCCc1ccc(S(=O)(=O)Nc2ccc3c(c2)CCC3)cc1 | 0%
Cc1cccc(C(=O)NC(NC(=S)Nc2ccc([N+](=O)[O-])cc2)C(Cl)(Cl)Cl)c1 (stereo not given) | 66%
COc1cc2nc(NCCc3ccccc3)nc(NCc3ccc(C#N)cc3)c2cc1OC | 100%

Test system: HepG2
Assay: GSK_TCMDC: Percent inhibition of human HepG2 cell line. Test compounds present at 10uM.
Format: functional

Structure (SMILES) | Inhibition
Cl.O=C(N[C@@H](Cc1ccccc1)[C@H](O)CNC1CCc2ccccc2C1)c1cc(C2CCCC2)cc(N2CCCC2=O)c1 (stereo not given in full) | 23%
COc1ccc(Oc2ccc(-c3c(O)cc(C)nc3C)cc2)cc1 | 0%
N#Cc1cccc(CN2CCCN(Cc3cccc(C(=O)Nc4ccc(Cl)cc4)c3)CC2)c1.O=C(O)C(F)(F)F | 46%
FC(F)(F)c1cccc(CNCCCCCNCc2ccc(Cl)cc2)c1 | 13%
COc1ccc(Nc2nc(NC3CCN(C)CC3)cc(-c3ccc(OC)cc3)n2)cc1 | 62%
CN(C(=O)/C=C/c1ccccc1F)C1CCN(CCCCCNC(=O)/C=C/c2ccc(Cl)c(Cl)c2)CC1 | 73%
Cc1ccc2oc3cc(-c4nnn[nH]4)ccc3c(=O)c2c1 | 2%
Cl.OC(CNCCCCCCNCC(O)c1ccc(Cl)c(Cl)c1)c1ccc(Cl)c(Cl)c1 (stereo not given) | 99%
CCCNC(=O)Nc1ccc(N(C)c2ccnc(NC3CC3)n2)cc1 | 28%
CC(=O)Oc1cc(C(=O)Nc2ccc(Cl)cc2)cc2ccccc12 | 16%
CCN(CC)S(=O)(=O)c1ccc(CCOCCCCCNCC(O)c2cc(Cl)c(N)c(Cl)c2)s1.O=C(O)/C=C/C(=O)O (stereo not given) | 35%
CC(C)(C)c1ccc(CN2CCC(NC(=O)c3ccc(-c4cccc(C(F)(F)F)c4)s3)CC2)cc1.O=C(O)C(F)(F)F | 97%
Cc1cccc2nc(-c3ccc(-c4ccc(CN5CCCCC5)cc4)s3)[nH]c12.O=C(O)C(F)(F)F | 16%
O=C(Cc1ccc([N+](=O)[O-])cc1)N1CCc2cc3nccc(N4CCN5CCC[C@@H]5C4)c3cc21 | 0%
CSCCCN1CCC(O)(c2ccc3oc(C(=O)Nc4ccc5sc(C)nc5c4)cc3c2)CC1 | 10%
COc1cc2nc(N3CCC(CNC(=O)c4ccc(OC(F)(F)F)cc4)CC3)nc(N)c2cc1OC.O=C(O)C(F)(F)F | 16%
CCCCCCCN1CC[C@@H](CCCc2ccnc3ccc(OC)cc23)[C@@H](CNC)C1.O=C(O)C(=O)O | 25%
CC(=O)Nc1nc(C(=O)Nc2ccc(-c3ccc(-c4nc5ccccc5[nH]4)cc3)cc2)cs1 | 38%
CCCCCCSc1nnc(COc2cccc3ccccc23)n1-c1ccc(OC)cc1 | 19%
COc1ccc(Oc2ccc(Nc3ccnc4ccc(C(F)(F)F)cc34)cc2)cc1OC.Cl | 0%

Structure (SMILES) | Inhibition
Cl.Cn1c(=O)n(C)c2cc(CNCCNc3ccnc4cc(Cl)ccc34)ccc21 | 17%
Cc1ccc(S(=O)(=O)c2nc(S(=O)(=O)c3ccccc3)sc2NCC2CCCO2)cc1 (stereo not given) | 4%
COc1cccc(CNC[C@@H](O)[C@H](Cc2ccccc2)NC(=O)c2cc(NC(C)C)cc(N3CCCCS3(=O)=O)c2)c1.O=CO | 1%
CCN1CCC(N(Cc2ccc(-c3ccc(Cl)cc3)cc2)C(=O)Cn2c(CCc3cccc(F)c3F)cc(=O)c3ccccc32)CC1.O=C(O)C(O)C(O)C(=O)O | 100%
CCOc1cc(C(=O)NCCN(CC)c2cccc(C)c2)ccc1-c1nc2cc(Cl)ccc2[nH]1 | 0%
Cc1ccccc1OCC(O)CNC1CCC(NCC(O)COc2ccccc2C)CC1 (stereo not given) | 96%
CC(C)CCN1CCCN(Cc2cccc(NC(=O)c3ccc(Cl)c(Cl)c3)c2)CC1.O=C(O)C(F)(F)F | 35%
Clc1ccccc1OCc1ccccn1 | 2%
Cl.O=c1ccc2ncc(Cl)c3c2n1CC3CN1CCC(NCc2cc3c(cn2)OCCO3)CC1 (stereo not given) | 27%
CS(=O)(=O)c1ccc(-c2cncc(Nc3cccc([N+](=O)[O-])c3)c2)cc1 | 6%
CCc1sc(-c2ccc(C(C)(C)C)cc2)nc1C(=O)NCCCN1CCCC1=O | 0%
C=C1C(C(=O)OCC)=CN(CC)c2cc(O[C@H]3CCN(C(=O)OC(C)(C)C)C3)ccc21 | 9%
CCCCOc1ccc(-n2c(Nc3ccccc3)nc3cc(S(N)(=O)=O)ccc32)cc1 | 0%
CC(C)N1CCN(C(CN2CCN(CCCOc3cccc(F)c3)CC2)c2ccc(F)cc2)CC1.Cl (stereo not given) | 38%
C=CCc1ccc(C2CCN(CCCCNC(=O)c3ccc(NC(=O)c4ccc(Cl)cc4)cc3)CC2)cc1 | 27%
Cc1ccc(Nc2nc(N/N=C/c3cc4c(cc3Br)OCO4)nc(Nc3ccc([N+](=O)[O-])cc3)n2)cc1C | 23%
CN(C)CCCN(C)C(=O)c1cc2cc(-c3ccccc3)ccc2n1S(=O)(=O)c1ccccc1.Cl | 29%
CCCc1ccc(S(=O)(=O)Nc2ccc3c(c2)CCC3)cc1 | 8%
Cc1cccc(C(=O)NC(NC(=S)Nc2ccc([N+](=O)[O-])cc2)C(Cl)(Cl)Cl)c1 (stereo not given) | 14%
COc1cc2nc(NCCc3ccccc3)nc(NCc3ccc(C#N)cc3)c2cc1OC | 52%
